# Compound activity from PubChem.
# This is a sample that favours compounds with a hit; in the whole collection about 1.5% have one here.
# RTF Ca sens inh – cardiac RTF calcium desensitization; IANBD-labeled cardiac RTF, Ca2+ fluorescence; inhibition, % at 7.15 µM; 340,000 compounds, 0.12% hits; AID 493244;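 active = inhibition above the mean inhibition of all tested compounds plus 3 SD, cut at about 17% in these data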;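 also: assay run at fixed EC70 calcium of 1.6 mM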
# TPT1 inh – C. albicans TPT1 enzyme inhibition; recombinant caTPT1, FP RNA substrate dephosphorylation; inhibition, % at 5 µM; 300,000 compounds, 0.81% hits;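 active = inhibition above the mean of all tested compounds plus 3 SD, set per screening campaign, cut at about 24% in these data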;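 also: plate controls were DMSO alone for no effect and ferristatin control at 100 nM for full effect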
# CRFR2-BP ag – CRF-BP/CRF-R2 complex agonism. activation, % at 13.2 µM. AID 588473. 350,000 compounds, 0.46% hits. HEK293 CRF-R2/CRF-BP, calcium dye fluorescence (FLIPR); percent of saturating CRF peptide response;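 active = activation of at least 50%, plus an integration ratio under a set limit after plate pattern correction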;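 also: plate controls were neutral control wells without compound for no effect and CRF at EC100 for full effect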
# IDE cell activ – boosts human insulin-degrading enzyme activity in HEK cells | 340,000 compounds, 0.073% hits | FAbeta-B cleavage, fluorescence polarization; 0% vehicle, 100% cell-free pure enzyme wells | activation, % at 5.96 µM | P14735 | AID 493087;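 active = activation above the mean of all tested compounds plus 3 SD, set per screening campaign, cut at about 17% in these data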
# Target sequence (P14735 whole entry, looked up): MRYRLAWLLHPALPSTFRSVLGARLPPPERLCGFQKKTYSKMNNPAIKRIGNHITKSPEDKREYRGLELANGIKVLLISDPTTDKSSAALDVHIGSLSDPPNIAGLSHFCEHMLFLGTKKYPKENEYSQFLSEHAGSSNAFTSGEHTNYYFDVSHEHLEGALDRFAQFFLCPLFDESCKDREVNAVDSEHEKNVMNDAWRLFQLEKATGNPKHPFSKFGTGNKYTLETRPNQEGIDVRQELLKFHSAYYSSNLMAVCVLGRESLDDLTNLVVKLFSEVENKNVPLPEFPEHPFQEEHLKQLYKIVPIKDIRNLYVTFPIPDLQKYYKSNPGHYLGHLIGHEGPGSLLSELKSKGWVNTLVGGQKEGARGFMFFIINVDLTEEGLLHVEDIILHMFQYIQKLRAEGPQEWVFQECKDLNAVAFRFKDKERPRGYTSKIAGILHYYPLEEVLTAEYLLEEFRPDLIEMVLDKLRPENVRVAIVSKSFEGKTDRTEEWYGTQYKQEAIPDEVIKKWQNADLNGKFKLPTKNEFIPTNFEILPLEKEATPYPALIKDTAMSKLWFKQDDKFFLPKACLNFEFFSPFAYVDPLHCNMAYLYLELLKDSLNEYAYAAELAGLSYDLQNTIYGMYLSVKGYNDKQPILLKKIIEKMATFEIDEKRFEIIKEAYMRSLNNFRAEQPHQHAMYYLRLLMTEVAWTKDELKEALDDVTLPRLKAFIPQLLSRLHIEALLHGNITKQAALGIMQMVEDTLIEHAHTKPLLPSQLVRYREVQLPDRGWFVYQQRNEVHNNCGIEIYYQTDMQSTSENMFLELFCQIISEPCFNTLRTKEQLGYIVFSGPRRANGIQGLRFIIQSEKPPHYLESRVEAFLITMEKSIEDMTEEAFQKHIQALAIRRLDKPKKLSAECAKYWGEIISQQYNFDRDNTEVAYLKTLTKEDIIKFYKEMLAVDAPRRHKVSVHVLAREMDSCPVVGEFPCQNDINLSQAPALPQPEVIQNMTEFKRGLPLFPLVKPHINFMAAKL
# IDE cell inh – cellular human IDE inhibition; P14735; HEK cells, FAbetaB cleavage, fluorescence polarization; inhibition, % at 5.59 µM; 320,000 compounds, 0.41% hits;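 active = percent inhibition above the average of all tested compounds plus 3 SD, set per screening campaign, cut at about 16% in these data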;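 also: IDE supplied by intact live HEK cells; FP after avidin binding of uncleaved biotin substrate so inhibition keeps polarization high; 0% = DMSO wells and 100% = 60 µM reference IDE inhibitor Ii1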
# cardiac RTF act – cardiac RTF calcium sensitization; activation, % at 7.2 µM; P19429+P45379; 340,000 compounds, 0.24% hits; IANBD-labeled TnC RTF fluorescence at EC20 calcium; 0% EC20 calcium, 100% full calcium;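 active = activation above the mean over all tested compounds plus 3 SD, cut at about 30% in these data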;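 also: rise in fluorescence read as greater calcium sensitivity of cardiac thin filaments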
# caTPT1 confirm – TPT1 (C. albicans) inhibition, confirmation; shares compounds with TPT1 inh; recombinant caTPT1, fluorescence polarization, RNase T1 coupled; inhibition, % at 5 µM; 2,400 compounds, 74% hits; AID 2149;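 active = inhibition above the primary screen limit, the mean inhibition of all tested compounds plus 3 SD, cut at about 25% in these data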
# RNase T1 counter – RNase T1 inhibition in TPT1 counter-screen. RNase T1 cleavage, fluorescence polarization, 1536-well. AID 2153. shares compounds with TPT1 inh. inhibition, % at 5 µM. 2,400 compounds, 83% hits;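 active = inhibition above the solvent-only control well mean plus 3 SD, limit set per screening run, cut at about 23% in these data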;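 also: plate controls were DMSO wells with enzyme for no effect and wells without RNase T1 for full effect; inhibitors block cleavage so intact labeled substrate keeps polarization high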
# IDE inh confirm – confirmation of human insulin-degrading enzyme inhibitors in cells | shares compounds with IDE cell inh | HEK cells, FAbetaB cleavage, fluorescence polarization | inhibition, % at 5.59 µM | 1,200 compounds, 51% hits;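 active = mean inhibition across triplicate wells above the cutoff set by the earlier primary insulin-degrading enzyme screen, cut at about 16% in these data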;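 also: 0% = DMSO wells and 100% = 60 µM reference IDE inhibitor Ii1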
# HEK cytotox – HEK cell cytotoxicity, counter-screen for IDE inhibitors; shares compounds with IDE cell inh; HEK293 cytotoxicity, ATP luminescence; inhibition, % at 5.59 µM; 1,200 compounds, 28% hits; AID 449730; in the data active = inhibition above about 22%;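 also: 0% = vehicle wells and 100% = reference cytotoxic drug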
# An asterisk follows results filed as active; nt = not tested or not shown.
SMILES,RTF Ca sens inh,TPT1 inh,CRFR2-BP ag,IDE cell activ,IDE cell inh,cardiac RTF act,caTPT1 confirm,RNase T1 counter,others
COc1cc(/C=C2/C(=O)NN(c3ccc(Cl)cc3)C2=O)cc(OC)c1O,-4,97*,14,-33,9,7,151*,154*,
Cc1ccc2c(c1)N/C(=C(\C=C(/Cl)[N+](=O)[O-])[N+](=O)[O-])N2,nt,25*,nt,nt,-3,nt,23,33*,
O=C1N/C(=N\S(=O)(=O)c2ccccc2)S/C1=C\c1cc([N+](=O)[O-])ccc1O,-25,76*,55*,-41,50*,-4,78*,83*,IDE inh confirm=70*;HEK cytotox=13
O=C(O)c1ccc(N=Cc2c(O)ccc3ccccc23)cc1,-12,-1,0,3,-1,-1,nt,nt,
CN(CC(=O)N(C)CC(=O)Nc1c(Cl)cccc1Cl)Cc1ccc(Br)s1,-1,nt,-1,-1,-3,0,nt,nt,
COc1cc(N2CCCC2)c(OC)cc1/C=C1/NC(=S)NC1=O,-83,131*,178*,-120,118*,79*,138*,129*,IDE inh confirm=150*;HEK cytotox=11
CCN1CCC2(CC1)C(C#N)=C(N)Oc1c2sc2nc(C)cc(C)c12,-18,64*,4,-15,35*,7,16,25*,IDE inh confirm=6;HEK cytotox=18
O=C(OCC(=O)N1CCN(c2ccc(F)cc2)CC1)c1cnc2ccccc2n1,-10,nt,4,-2,4,12,nt,nt,
O=S(=O)(c1ccc(SCc2cccc(Cl)c2)nc1)N1CCCC1,-7,nt,4,-18,16*,4,nt,nt,IDE inh confirm=18*;HEK cytotox=8
COc1ccc(/C=C/C(=O)NCc2cccnc2)cc1,1,0,0,4,7,1,nt,nt,
O=C(NCc1ccco1)c1ccccc1,1,0,1,2,4,-6,nt,nt,
Oc1sc(C=Nc2ccc(F)cc2)c2ccccc12,-29,128*,43,-7,18*,14,110*,109*,IDE inh confirm=34*;HEK cytotox=3
O=C(NCCNC(=O)c1cccnc1)c1ccc(Br)cc1,-3,-3,0,-1,-2,2,nt,nt,
CCCCn1c(N)c(N(CC)C(=O)c2cccs2)c(=O)[nH]c1=O,-7,nt,0,3,2,1,nt,nt,
COc1ccc(-n2ccnc2SCC(=O)NC2CCCC2)c(OC)c1,-2,2,9,4,0,-2,nt,nt,
COc1cc2ccccc2ccc1=NO,0,nt,1,-2,nt,0,nt,nt,
O=C(O)c1ccccc1N/N=C/c1c(Sc2nnnn2-c2ccccc2)nc2ccccn2c1=O,-32,68*,32,-137,69*,13,19,31*,IDE inh confirm=43*;HEK cytotox=7
CCC(C)N1C(=O)/C(=C/c2c(NCCCOC(C)C)nc3c(C)cccn3c2=O)SC1=S (stereo not given),-37,151*,59*,-34,14,133*,165*,156*,
O=C1/C(=C/c2ccc(O)c(O)c2)Oc2cc(O)ccc21,-12,44*,24,-47,34*,4,58*,67*,IDE inh confirm=75*;HEK cytotox=11
CCOC(=O)C1CCCN(C(=O)Cn2sc3nc(C)cc(C)c3c2=O)C1 (stereo not given),-4,3,-1,-61,19*,1,nt,nt,IDE inh confirm=8;HEK cytotox=66*
CC(C)/C=C1\CC/C(=C\c2ccc(N(C)C)cc2)C1=O,-38,121*,166*,-177,68*,64*,121*,118*,IDE inh confirm=144*;HEK cytotox=13
Oc1[nH]c(=S)sc1/C=C1\C(c2ccccc2)=Nc2ccccc21,-34,138*,21,-14,18*,29,130*,136*,IDE inh confirm=14;HEK cytotox=9
CCCCN1C(=O)/C(=C/C=C2\N(C)c3ccccc3C2(C)C)SC1=S,nt,196*,nt,nt,14,nt,134*,124*,
CCCCCC(=O)Nc1ccc2ccccc2c1,-8,0,-1,6,-2,-7,nt,nt,
C=CCn1c(=O)/c(=C/c2ccc(O)cc2)s/c1=C(/C#N)c1nnc2n1CCCCC2,-24,118*,41,-111,102*,10,119*,116*,IDE inh confirm=88*;HEK cytotox=13
SMILES,RTF Ca sens inh,TPT1 inh,CRFR2-BP ag,IDE cell activ,IDE cell inh,cardiac RTF act,caTPT1 confirm,RNase T1 counter,others
CC/C(=N\NC(=O)c1ccc(N2CCCC2=O)cc1)c1ccccc1,-4,-2,-1,6,3,6,nt,nt,
C[C@H](NC(=O)c1ccco1)C(=O)NC1CCCCCC1,-8,nt,-1,2,-3,0,nt,nt,
CCOc1ccc(CCNC(=O)COC(=O)c2ccc(S(=O)(=O)N3CCCC3)cc2)cc1OCC,9,0,-3,0,3,6,nt,nt,
COc1ccc(N(CC(=O)N2CCN(c3ccc(Cl)cc3)CC2)S(=O)(=O)c2c(C)n[nH]c2C)cc1,6,-1,-1,-16,18*,-5,nt,nt,IDE inh confirm=8;HEK cytotox=19
Oc1sc(C=Nc2ccccc2)c2ccccc12,-111,119*,123*,-31,26*,75*,105*,104*,IDE inh confirm=30*;HEK cytotox=9
CCN(CC)c1ccc(/C=C/C(=O)C2C(=O)C=C(C)OC2=O)cc1 (stereo not given),-122,48*,377*,-142,64*,128*,33*,40*,IDE inh confirm=95*;HEK cytotox=13
O=C1/C(=C\c2ccc(O)cc2)SC(=S)N1Cc1ccccc1,-30,75*,15,-91,77*,5,83*,84*,IDE inh confirm=137*;HEK cytotox=11
CC(C)(C)NC(=O)COC(=O)c1ccccc1OCC(=O)Nc1ccc(Br)cc1,-1,4,-1,-3,1,0,nt,nt,
CCN(CC)c1ccc(/C=C2\CCC(/C=N/NC(=O)c3ccc(=O)n(C)c3)=C2N2CCOCC2)cc1,-28,117*,96*,-20,25*,12,113*,112*,IDE inh confirm=57*;HEK cytotox=6
CC(Oc1cccc(Cl)c1)C(=O)Nc1ccccc1N1CCCC1 (stereo not given),-13,0,-1,2,3,-11,nt,nt,
COc1ccc(OC)c(Nc2cc(C)nc3ccc(C)cc23)c1,-9,0,-1,-2,-1,0,nt,nt,
COc1ccc(/C=C2\SC(=N)N(c3nccs3)C2=O)cc1OC,8,7,0,2,0,-4,nt,nt,
O=c1[nH]c2ccccc2nc1/C=C/c1ccc(F)cc1,-21,57*,35,-1,0,17,74*,83*,
